Laboratory results: PubChem BioAssay AID1159580 (chemical genetic matrix, 2015)
Values joined by “and” are separate entries in the source; they are usually repeats but may differ in a detail not shown here. Equal entries are not always repeated. Hit rate of the full screen: of about 5,500 compounds, about 2,000 (36%) were called active. Roughly 18% stayed inconclusive and do not appear here. Rule as the data show it: active = normalized growth mostly below about 0.91 (no sharp cut-off); inconclusive = no clear call, values can overlap the other calls; inactive = mostly above about 0.92. The list shows a part of the results.

Assay: chemical genetic growth profiling, strain panel (AID 1159580);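 also: tested at 20 µM; growth read once vehicle control cultures reached saturation at 30 °C; 1 = growth at the plate median or of vehicle wells; lower values mean less growth of the strain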
Conditions: S. cerevisiae deletion strains, growth OD

Measured: normalized growth

CNC1(C)C2CCC(C2)C1(C)C (stereo unspecified)
inactive: locus YAL013W, strain DEP1, stronger effect = lower value 0.982 | locus YAL021C, strain ccr4, stronger effect = lower value 0.97 | locus YAL026C, strain drs2, stronger effect = lower value 1 | locus YAL030W, strain snc1, stronger effect = lower value 1 | locus YAL040C, strain CLN3, stronger effect = lower value 1 | locus YBL061C, strain skt5, stronger effect = lower value 0.998 | locus YBR009C, strain hhf1, stronger effect = lower value 0.993 | locus YBR021W, strain FUR4, stronger effect = lower value 1.03 | locus YBR023C, strain chs3, stronger effect = lower value 0.981 | locus YBR171W, strain sec66, stronger effect = lower value 0.986 | locus YBR229C, strain ROT2, stronger effect = lower value 0.961 | locus YBR231C, strain swc5, stronger effect = lower value 0.982 | locus YBR279W, strain paf1, stronger effect = lower value 0.986 | locus YCL011C, strain gbp2, stronger effect = lower value 0.996 | locus YCL016C, strain dcc1, stronger effect = lower value 0.977 | locus YCL029C, strain bik1, stronger effect = lower value 0.991 | locus YCL061C, strain MRC1 (second series), stronger effect = lower value 0.999 | locus YCL061C, strain MRC1, stronger effect = lower value 0.989 | locus YCL069W, strain vba3, stronger effect = lower value 0.997 | locus YCR088W, strain abp1, stronger effect = lower value 0.994 | locus YDL005C, strain med2, stronger effect = lower value 0.992 | locus YDL035C, strain GPR1, stronger effect = lower value 0.993 | locus YDL040C, strain nat1, stronger effect = lower value 0.997 | locus YDL074C, strain BRE1, stronger effect = lower value 0.957 | locus YDL101C, strain DUN1, stronger effect = lower value 0.969 | locus YDL134C, strain PPH21, stronger effect = lower value 0.989 | locus YDL185W, strain tfp1, stronger effect = lower value 0.968 | locus YDL192W, strain arf1, stronger effect = lower value 0.996 | locus YDR001C, strain nth1, stronger effect = lower value 0.996 | locus YDR069C, strain doa4, stronger effect = lower value 1.02 | locus YDR101C, strain arx1, stronger effect = lower value 1.01 | locus YDR137W, strain rgp1, stronger effect = lower value 0.987 | locus YDR150W, strain NUM1, stronger effect = lower value 0.977 | locus YDR159W, strain sac3, stronger effect = lower value 0.994 | locus YDR162C, strain NBP2, stronger effect = lower value 0.913 | locus YDR195W, strain ref2 1 | locus YDR297W, strain sur2, stronger effect = lower value 0.993 | locus YDR318W, strain mcm21, stronger effect = lower value 1.03 | locus YDR334W, strain swr1, stronger effect = lower value 1 | locus YDR335W, strain msn5, stronger effect = lower value 0.999 | locus YDR363W, strain ESC2, stronger effect = lower value 0.993 | locus YDR388W, stronger effect = lower value 1.01 | locus YDR392W, strain spt3, stronger effect = lower value 0.93 | locus YDR502C, strain sam2, stronger effect = lower value 0.984 | locus YEL003W, strain gim4, stronger effect = lower value 1 | locus YEL037C, strain rad23, stronger effect = lower value 0.995 | locus YEL061C, strain CIN8 (second series), stronger effect = lower value 1 | locus YEL061C, strain CIN8, stronger effect = lower value 0.982 | locus YER002W, strain NOP16, stronger effect = lower value 1 | locus YER015W, strain faa2, stronger effect = lower value 1 | locus YER016W, strain bim1, stronger effect = lower value 0.997 | locus YER110C, stronger effect = lower value 0.993 | locus YER111C, strain swi4, stronger effect = lower value 1 | locus YER155C, strain BEM2 (second series), stronger effect = lower value 0.995 | locus YER155C, strain BEM2, stronger effect = lower value 0.987 | locus YER167W, strain BCK2, stronger effect = lower value 1 | locus YFR010W, strain ubp6, stronger effect = lower value 0.993 | locus YGL078C, strain dbp3, stronger effect = lower value 0.992 | locus YGL086W, strain mad1, stronger effect = lower value 1.01 | locus YGL167C, strain pmr1, stronger effect = lower value 0.993 | locus YGL173C, strain kem1, stronger effect = lower value 0.995 | locus YGL227W, strain vid30, stronger effect = lower value 0.987 | locus YGL240W, strain doc1, stronger effect = lower value 0.985 | locus YGL248W, strain PDE1, stronger effect = lower value 0.982 | locus YGL253W, strain hxk2, stronger effect = lower value 1 | locus YGR078C, strain PAC10, stronger effect = lower value 0.978 | locus YGR135W, strain pre9, stronger effect = lower value 0.96 | locus YGR229C, strain SMI1, stronger effect = lower value 0.987 | locus YGR252W, strain gcn5, stronger effect = lower value 1.08 | locus YHR013C, strain ard1, stronger effect = lower value 0.982 | locus YHR027C, strain rpn1, stronger effect = lower value 0.999 | locus YHR030C, strain SLT2, stronger effect = lower value 0.996 and 0.974 | locus YHR079C, strain IRE1 (second series), stronger effect = lower value 0.998 | locus YHR079C, strain IRE1, stronger effect = lower value 0.941 | locus YHR094C, strain hxt1, stronger effect = lower value 0.999 | locus YHR129C, strain ARP1, stronger effect = lower value 0.99 | locus YHR142W, strain chs7, stronger effect = lower value 0.974 | locus YHR200W, strain rpn10, stronger effect = lower value 1 | locus YIL066C, strain RNR3, stronger effect = lower value 0.989 | locus YIL073C, strain SPO22, stronger effect = lower value 1.04 | locus YIL125W, strain kgd1, stronger effect = lower value 0.989 | locus YIR030C, strain dcg1, stronger effect = lower value 0.991 | locus YJL092W, strain hpr5, stronger effect = lower value 0.991 | locus YJL095W, strain BCK1 (second series), stronger effect = lower value 0.996 | locus YJL095W, strain BCK1, stronger effect = lower value 0.996 and 0.958 | locus YJL115W, strain asf1, stronger effect = lower value 0.993 | locus YJL129C, strain trk1, stronger effect = lower value 0.976 | locus YJL134W, strain LCB3, stronger effect = lower value 0.988 | locus YJL154C, strain vps35, stronger effect = lower value 0.994 | locus YJL164C, strain tpk1, stronger effect = lower value 0.985 | locus YJL166W, strain qcr8, stronger effect = lower value 0.991 | locus YJL168C, strain set2, stronger effect = lower value 0.993 | locus YJL187C, strain SWE1 (second series), stronger effect = lower value 0.967 | locus YJL187C, strain SWE1, stronger effect = lower value 0.995 | locus YJR043C, strain POL32, stronger effect = lower value 1.02 | locus YJR066W, strain TOR1, stronger effect = lower value 0.981
